Reference: PubChem BioAssay AID1159580 (chemical genetic matrix, 2015)
Screen size: about 5,500 compounds; about 2,000 (36%) were called active. Inconclusive results (about 18%) are left out. Cut-off read from the data, not from the text of the source: active = normalized growth mostly below about 0.91 (no sharp cut-off); inconclusive = no clear call, values can overlap the other calls; inactive = mostly above about 0.92. The list shows a part of the results.

Test: chemical genetic growth profiling, strain panel (AID 1159580);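 note: tested at 20 µM; growth read once vehicle control cultures reached saturation at 30 °C; 1 = growth at the plate median or of vehicle wells; lower values mean less growth of the strain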
Conditions: growth OD
[1] = S. cerevisiae deletion strains, locus YAL013W, strain DEP1, active compounds read low
[2] = S. cerevisiae deletion strains, locus YBR229C, strain ROT2, active compounds read low
[3] = S. cerevisiae deletion strains, locus YDL101C, strain DUN1, active compounds read low
[4] = S. cerevisiae deletion strains, locus YDL134C, strain PPH21, active compounds read low
[5] = S. cerevisiae deletion strains, locus YDR150W, strain NUM1, active compounds read low
[6] = S. cerevisiae deletion strains, locus YEL061C, strain CIN8, active compounds read low
[7] = S. cerevisiae deletion strains, locus YGR078C, strain PAC10, active compounds read low
[8] = S. cerevisiae deletion strains, locus YHR030C, strain SLT2, active compounds read low
[9] = S. cerevisiae deletion strains, locus YHR087W, strain rtc3, active compounds read low
[10] = S. cerevisiae deletion strains, locus YJL187C, strain SWE1, active compounds read low
[11] = S. cerevisiae deletion strains, locus YJR043C, strain POL32, active compounds read low
[12] = S. cerevisiae deletion strains, locus YJR075W, strain HOC1, active compounds read low
[13] = S. cerevisiae deletion strains, locus YLR039C, strain RIC1, active compounds read low
[14] = S. cerevisiae deletion strains, locus YLR058C, strain SHM2 (second series), active compounds read low
[15] = S. cerevisiae deletion strains, locus YLR085C, strain ARP6, active compounds read low
[16] = S. cerevisiae deletion strains, locus YLR262C, strain YPT6, active compounds read low
[17] = S. cerevisiae deletion strains, locus YML094W, strain GIM5, active compounds read low
[18] = S. cerevisiae deletion strains, locus YMR219W, strain ESC1, active compounds read low
[19] = S. cerevisiae deletion strains, locus YNL153C, strain GIM3, active compounds read low
[20] = S. cerevisiae deletion strains, locus YNL298W, strain CLA4 (second series), active compounds read low
[21] = S. cerevisiae deletion strains, locus YNL322C, strain KRE1, active compounds read low
[22] = S. cerevisiae deletion strains, locus YNR030W, strain Alg12, active compounds read low
[23] = S. cerevisiae deletion strains, locus YPL055C, strain LGE1, active compounds read low
[24] = S. cerevisiae deletion strains, locus YPL241C, strain CIN2, active compounds read low
[25] = S. cerevisiae deletion strains, locus YPR135W, strain CTF4, active compounds read low
[26] = S. cerevisiae strains, strain wild type, active compounds read low
[27] = S. cerevisiae deletion strains, locus YMR263W, strain SAP30, active compounds read low
[28] = S. cerevisiae deletion strains, locus YMR307W, strain GAS1, active compounds read low

Measured: normalized growth

S=c1nccc(-c2ccc(Cl)cc2)[nH]1
active: [1] 0.881 | [2] 0.861 | S. cerevisiae deletion strains, locus YCL061C, strain MRC1, active compounds read low 0.84 | [3] 0.844 | [4] 0.882 | [6] 0.904 | [7] 0.831 | [11] 0.818 | S. cerevisiae deletion strains, locus YKL190W, strain CNB1, active compounds read low 0.849 | [15] 0.413 | [18] 0.918 | [19] 0.895 | [20] 0.76 | [22] 0.694 | S. cerevisiae deletion strains, locus YOL006C, strain TOP1, active compounds read low 0.36 | [23] 0.631 | [24] 0.748 | [25] 0.554 | [26] 0.882
inactive: [5] 1.04 | [8] 0.722 | [9] 0.912 | [10] 0.969 | [12] 0.949 | [13] 1.01 | [14] 0.957 | [16] 1.05 | [17] 0.879 | [21] 0.988

COC(=O)CSc1ncnc2c(C)csc12
inactive: [1] 0.989 | [2] 0.998 | [3] 0.959 | [4] 0.973 | [5] 0.948 | [6] 0.978 | [7] 0.988 | [8] 0.802 | [9] 0.998 | [11] 0.973 | [12] 0.974 | [13] 0.958 | [14] 0.995 | [15] 0.9 | [16] 0.985 | [17] 0.949 | [18] 1 | [27] 0.981 | [28] 0.903 | [19] 0.994 | [20] 0.945 | [21] 1 | [22] 0.981 | [23] 0.953 | [24] 0.986 | [25] 0.818

COC(=O)CSc1nc2ccc(Cl)cc2s1
active: [8] 0.491 | [14] 0.932 | [15] 0.744 | [24] 1.18 [resistant]
inactive: [1] 0.964 | [2] 0.932 | [3] 0.906 | [5] 1.02 | [6] 0.96 | [7] 0.958 | [9] 0.942 | [10] 0.949 | [11] 0.977 | [12] 0.955 | [13] 0.842 | [16] 0.891 | [17] 0.901 | [18] 0.962 | [27] 1 | [28] 1.15 | [19] 0.962 | [20] 0.877 | [21] 0.959 | [22] 0.975 | [23] 0.92 | [25] 0.685

O=C1NN=C2C3CC4CC12CC1(C3)C(=O)NN=C41
inactive: [1] 0.992 | [2] 0.999 | [3] 1 | [4] 1.01 | [5] 1 | [6] 0.997 | [7] 1.01 | S. cerevisiae deletion strains, locus YGR229C, strain SMI1, active compounds read low 1 | [8] 1.03 | [9] 0.974 | [11] 1.02 | [12] 1.02 | [13] 1.05 | [14] 1 | [15] 0.989 | [16] 1.03 | [17] 0.974 | [18] 1 | [27] 0.974 | [19] 1.02 | [20] 0.983 | [21] 1.02 | [22] 0.978 | [23] 0.981 | [24] 0.998 | [25] 1.01 | [26] 0.999
